In the library only some 8.8% were active in any assay of this set; here they are far more common.
HT1080NT lethal – kills 2HG-producing HT-1080-NT fibrosarcoma cells; HT-1080-NT fibrosarcoma viability, CellTiter-Glo ATP luminescence, 48 h; Potency, µM (titrated, usually from 46.1 µM), for the others: top-dose activity, negative = less viability, usual class: cytotoxic; hit rate 1.6% among 360,000;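 further: NT is the 2HG producing partner of a matched IDH1 knockdown line; potency means the concentration at half of the fitted maximal effect; 0% = DMSO-treated cells and -100% = media-only wells without cells; nearly all actives have a fitted effect of over 55% in size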
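Fibrosarcoma NT cells, 750 per well in 5% FBS RPMI, were exposed to compound for 48 hours. Viability: CellTiter-Glo luminescence.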
IL1B secr inh – blocks inflammasome-driven IL-1 beta release. AID 743279. THP-1 LPS/ATP IL-1B secretion, AlphaLISA, 16 h; stronger effect = lower value. activity change, % at 57.5 µM. hit rate 4.7% among 360,000; in the data active means activity change below about -50%; inconclusive means mostly about -30% to -49%
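THP-1 cells pretreated 1 hr with compounds (up to 57.5 uM final), then stimulated with LPS (250 ng/mL final) plus ATP (1.25 mM final); secreted IL-1B measured by AlphaLISA after 16 hr, decreased signal indicating inhibition.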
KB-3-1 cytotox – kills parental KB-3-1 adenocarcinoma cells. KB-3-1 viability, CellTiter-Glo ATP luminescence, 72 h. Potency, µM (doses to about 46.1 µM), hits mostly cytotoxic. hit rate 1.4% among 400,000; further: potency means the concentration at half of the fitted maximal effect; nearly all actives have a fitted effect of over 60% in size
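Screening of KB-3-1 cells (DMEM, 10% FBS, phenol-red free) ran from lowest to highest compound concentration; after 72 h at 37 °C viability was read luminescently and curves fitted.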
KB-V1 cytotox – kills drug-selected multidrug resistant KB-V1 cells | KB-V1 MDR cells viability, CellTiter-Glo, 72 h | Potency, µM (series often up to 46.1 µM), actives largely listed as cytotoxic | hit rate 3.4% among 400,000 | AID 1347076; further: potency means the concentration at half of the fitted maximal effect; nearly all actives have a fitted effect of over 60% in size
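qHTS viability screen in drug-selected KB-V1 MDR cells: 72 h compound treatment at 37 degrees C, ATP luminescence end point.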
HT1080 IDH1KD tx – kills HT-1080 cells with IDH1 knockdown | HT-1080 IDH1 knockdown viability, ATP luminescence, 48 h | hit rate 2% among 360,000 | Potency, µM (series often up to 46.1 µM), without a hit: at the highest dose activity, negative = toxicity, usual class: cytotoxic;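 further: potency means the concentration at half of the fitted maximal effect; 0% = DMSO wells and -100% = cell-free medium wells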
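IDH1KD HT-1080 cells, 750/well, RPMI + 5% FBS; compound pinned after 2 h settling; 48 h, 37 °C; CellTiter-Glo luminescence; % activity normalised to DMSO and no-cell wells; curves fitted, classed by r2 and efficacy.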
The depositor's hits bear a star; i = inactive; u = inconclusive; x = not tested or not shown; [ ] = dose if it differs, or a comment. Unless noted, the call rests on the fitted dose curve; in most records, active means well fitted curve in the direction sought with a large enough effect; inconclusive means small, poorly fitted or top-dose-only effect, or another doubt; inactive means no such curve, though single readings can be large; an effect the other way counts as inactive or inconclusive. Unless noted, on the % scale 0 is the no-effect control and ±100 the full control effect.

SMILES | HT1080NT lethal | IL1B secr inh | KB-3-1 cytotox | KB-V1 cytotox | HT1080 IDH1KD tx
Cc1ccc2c(c1)N(C(=O)CCC(=O)N1CCC(C(N)=O)CC1)CC(C)O2 (stereo not given) | 0.0% | -5.4 | i | i | 2.6%
O=C(CSc1nc(=O)n(Cc2ccco2)c2c1CCC2)NCc1ccccc1 | x | x | i | i | x
COc1cc(CNCc2ccccn2)ccc1OCc1cccc(Cl)c1 | u | -79.6* | i | i | -17.8%[9.24 µM]
O=C(Cc1coc2cc3c(cc12)CCC3)NC1CCCCCCC1 | 2.8% | 0.0 | i | u | -14.4%
O=C(Nc1cc(Cl)ccc1N1CCOCC1)c1cccnc1 | 1.8% | -1.0 | i | i | 8.9%
CCCC(=O)NC(c1cccc([N+](=O)[O-])c1)c1ccc2cccnc2c1O (stereo not given) | u | 58.1 | 9.2µM* | u | u
CN(C(=O)C(C)(C)C)C1c2c(ccc3ccccc23)OCC1CO (stereo not given) | 0.0% | 31.4 | i | i | -10.0%
O=C(CC(Nc1ccc(F)cc1)C(=O)OCC(=O)c1cccs1)c1ccccc1 (stereo not given) | 6.8% | 0.0 | i | i | 15.8%
COc1cc(C2Nc3cccc4cccc(c34)N2)ccc1O | -16.1% | -82.8* | i | u | -16.8%
O=C(Nc1ccc(Oc2cccc(C(F)(F)F)c2)nc1)c1cccs1 | -18.8% | -77.7* | i | i | u
Cc1cccnc1NC(=O)CNC(=O)c1cccs1 | -4.5% | 12.5 | i | u | -8.1%
COc1ccc2nc(NC(=O)CSc3nccc(C)n3)sc2c1 | 6.4% | -15.4 | i | 23.1µM* | 1.0%
Cc1ccc(S(=O)(=O)NCc2cn3ccccc3n2)c(C)c1 | -1.5% | -25.4 | i | i | 0.0%
Cc1ccc(-c2nnc3c(C(F)(F)F)nc4ccccc4n23)cc1 | 3.8% | -25.9 | u | 20.6µM* | 12.1%
CC(C)Cc1ccc(-c2cc3nc(NCCCn4ccnc4)ccn3n2)cc1 | 16.4µM* | -2.3 | i | i | u
CCCCCCCCNS(=O)(=O)CCNCc1ccc(OC)cc1 | -24.5% | -61.2* | i | i | u
CCc1ccc(N2CC(C(=O)N3CCN(S(=O)(=O)c4cccc(F)c4)CC3)CC2=O)cc1 (stereo not given) | -6.0% | -28.7 | i | i | -2.6%
C/C(=N\Nc1ccccc1)c1cccc(N)c1 | -5.0% | 1.5 | i | i | -23.3%
CC1(NC(=S)Nc2ccc3ccccc3c2)CCS(=O)(=O)C1 (stereo not given) | 0.7% | 15.4 | i | i | -13.7%
Cc1nc2ccccc2c(N)c1C(=O)/C=C/c1ccccc1 | u | -100.3* | i | i | 11.6µM*
O=c1[nH]c(CSc2nc3ccccc3[nH]2)nc2c1cnn2-c1ccccc1 | 23.1µM* | -66.7* | i | 10.3µM* | u
NC(=O)c1sc2nc3c(c(-c4ccc(Cl)cc4)c2c1N)CCCC3 | u | -17.3 | u | 2.91µM* | u
CCN1/C(=C/C=C/C=C/C=C/c2sc3ccccc3[n+]2CC)Sc2ccccc21 | -16.9% | u | 16.4µM* | i | -16.2%
CCn1cc(C(=O)OCC(=O)c2ccccc2)c(=O)c2ccc(C)nc21 | 14.8% | 32.6 | i | u | 1.5%
O=C(Nc1cccc(F)c1)c1ccc(-c2ccccc2)s1 | x | x | i | i | x
Nc1n[nH]c2c1C1(CCCCC1)Cc1ccccc1-2 | 2.7% | -4.0 | i | u | 2.3%
COc1ccc(CN(C)C[C@@H]2OCc3cnnn3CCCC(=O)N([C@@H](C)CO)C[C@H]2C)cc1 | 1.9% | 21.0 | i | i | -1.9%
O=S1(=O)C=C(Sc2nnc(-c3ccccc3)o2)c2ccccc21 | 2.82µM* | -101.7* | 14.6µM* | u | 1.26µM*
COc1ccc(-c2nnc(SCc3nnc(-c4ccc(Cl)cc4)o3)n2-c2ccccc2)cc1 | -11.8% | -28.2 | u | 3.66µM* | -23.2%

High-throughput results as filed in PubChem.
